According to PubChem BioAssay (NCATS):
Inconclusive results are not listed. Calls of active or inactive are those of the source. The call rests on the fitted dose curve; in most records, active means well fitted curve in the direction sought with a large enough effect; inconclusive means small, poorly fitted or top-dose-only effect, or another doubt; inactive means no such curve, though single readings can be large; an effect the other way counts as inactive or inconclusive.

Experiments:
[1] = Cell Viability - LYMP2-025 (AID 976); further: potency means the concentration at half of the fitted maximal effect
Method in brief: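 In qHTS format, LYMP2-025 lymphoblastoid cells in complete culture medium received compound for 24 hr; ATP-based CellTiter-Glo signal gave viability, with AC50 derived by Hill equation.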

[2] = Cell Viability - LYMP2-002 (AID 977);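 further: compound exposure lasted 24 h at 37 °C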; further: potency means the concentration at half of the fitted maximal effect
Method in brief: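 Human lymphoblastoid LYMP2-002 cells, 2500 per well, exposed to compounds for 24 h at 37 C in complete medium; viability read as intracellular ATP by CellTiter-Glo luminescence, AC50 from Hill fits.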

[3] = Cell Viability - LYMP2-006 (AID 978); further: nearly all actives have a fitted effect of over 60% in size; further: potency means the concentration at half of the fitted maximal effect
Method in brief: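 In this cytotoxicity screen, the human lymphoblastoid line grew in complete medium with test compounds for 24 hr at 37 C. Cellular ATP served as the viability signal.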

[4] = Cell Viability - LYMP2-007 (AID 979);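 further: cells exposed to compound for 24 h before reading; nearly all actives have a fitted effect of over 60% in size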; further: potency means the concentration at half of the fitted maximal effect
Method in brief: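 Acute toxicity is scored as a concentration-dependent fall in intracellular ATP in human lymphoblastoid cells treated 24 hr at 37 C, measured by luciferase luminescence; Hill-equation modelling yields AC50.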

[5] = Cell Viability - LYMP2-008 (AID 980); further: nearly all actives have a fitted effect of over 60% in size; further: potency means the concentration at half of the fitted maximal effect
Method in brief: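 Acute cytotoxicity is scored as concentration-dependent loss of cellular ATP in a human lymphoblastoid line after 24 hr treatment at 37 C. ATP is quantified by luciferase luminescence.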

[6] = Cell Viability - LYMP2-010 (AID 981); further: nearly all actives have a fitted effect of over 55% in size; further: potency means the concentration at half of the fitted maximal effect
Method in brief: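 Acute toxicity is scored as a concentration-dependent loss of cellular ATP in human lymphoblastoid cells after 24 hr compound exposure in complete medium. Tetraoctylammonium bromide is the positive control.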

[7] = Cell Viability - LYMP2-012 (AID 982);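 further: cellular ATP by luciferase luminescence where a drop means cytotoxicity; cells exposed to compound for one day before reading; nearly all actives have a fitted effect of over 55% in size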; further: potency means the concentration at half of the fitted maximal effect
[8] = Cell Viability - LYMP2-014 (AID 983); further: nearly all actives have a fitted effect of over 50% in size; further: potency means the concentration at half of the fitted maximal effect
Method in brief: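 Decrease in intracellular ATP after 24 hr treatment at 37 C, measured by luciferase luminescence, indicated cytotoxicity. Concentration-response data were fitted with the standard Hill equation to give AC50.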

[9] = Cell Viability - LYMP2-016 (AID 984); further: nearly all actives have a fitted effect of over 55% in size; further: potency means the concentration at half of the fitted maximal effect
Method in brief: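 Concentration-dependent ATP depletion measured in LYMP2-016 lymphoblastoid cells, 24 h, 37 C; luciferase-based luminescent detection; Hill-equation AC50.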

[10] = Cell Viability - LYMP2-018 (AID 985);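 further: compound exposure lasted 24 hr at 37 °C; nearly all actives have a fitted effect of over 50% in size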; further: potency means the concentration at half of the fitted maximal effect
Method in brief: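 Acute cytotoxicity is scored as a concentration-dependent drop in intracellular ATP after 24 hr exposure of the lymphoblastoid line in complete culture medium, measured by luciferase luminescence. Potency is expressed as AC50 from Hill modelling.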

[11] = Cell Viability - LYMP2-020 (AID 986); further: nearly all actives have a fitted effect of over 55% in size; further: potency means the concentration at half of the fitted maximal effect
Method in brief: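 Acute cytotoxicity in a human lymphoblastoid line is scored as a concentration-dependent fall in cellular ATP after 24 hr at 37 C in complete medium. The positive control is tetraoctylammonium bromide, and potency is given as Hill-fit AC50.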

[12] = Cell Viability - LYMP2-022 (AID 987); further: nearly all actives have a fitted effect of over 55% in size; further: potency means the concentration at half of the fitted maximal effect
Method in brief: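 Acute toxicity in a human lymphoblastoid line is scored as decreased intracellular ATP after 24 hr compound treatment at 37 C. ATP is measured by CellTiter-Glo luminescence; curves are fitted with the Hill equation to give AC50.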

[13] = Cell Viability - LYMP2-024 (AID 988); further: nearly all actives have a fitted effect of over 60% in size; further: potency means the concentration at half of the fitted maximal effect
Method in brief: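 Acute toxicity is measured as concentration-dependent loss of intracellular ATP in a human lymphoblastoid line treated 24 hours at 37 C. Luciferase luminescence quantifies ATP; AC50 values come from standard Hill-equation modelling.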

[14] = Cell Viability - LYMP2-026 (AID 989); further: nearly all actives have a fitted effect of over 50% in size; further: potency means the concentration at half of the fitted maximal effect
Method in brief: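 Concentration-dependent loss of intracellular ATP in human lymphoblastoid cells after 24 hr at 37 C, quantified by luciferase luminescence. AC50 derived from standard Hill equation.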

[15] = Cell Viability - LYMP1-002 - Assay at 24 hr (AID 993); further: potency means the concentration at half of the fitted maximal effect
Method in brief: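 qHTS, LYMP1-002 lymphoblastoid, 24 h cpd, 37 C, CellTiter-Glo ATP luminescence; AC50 via Hill eq.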

[16] = Cell Viability - LYMP1-002 - Assay at 40 hr (AID 994); further: nearly all actives have a fitted effect of over 60% in size; further: potency means the concentration at half of the fitted maximal effect
Method in brief: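 Viability in the human lymphoblastoid line was measured as intracellular ATP via CellTiter-Glo after 40 hr compound exposure. Tetraoctylammonium bromide served as positive control.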

[17] = biological target: Alpha-galactosidase A (Homo sapiens) (UniProt P06280); assay: Counterscreen for Glucocerebrosidase Inhibitors: qHTS Assay for Human alpha-Galactosidase at pH 4.5 (AID 992)
Sequence of Alpha-galactosidase A (Homo sapiens) (P06280 whole entry, looked up): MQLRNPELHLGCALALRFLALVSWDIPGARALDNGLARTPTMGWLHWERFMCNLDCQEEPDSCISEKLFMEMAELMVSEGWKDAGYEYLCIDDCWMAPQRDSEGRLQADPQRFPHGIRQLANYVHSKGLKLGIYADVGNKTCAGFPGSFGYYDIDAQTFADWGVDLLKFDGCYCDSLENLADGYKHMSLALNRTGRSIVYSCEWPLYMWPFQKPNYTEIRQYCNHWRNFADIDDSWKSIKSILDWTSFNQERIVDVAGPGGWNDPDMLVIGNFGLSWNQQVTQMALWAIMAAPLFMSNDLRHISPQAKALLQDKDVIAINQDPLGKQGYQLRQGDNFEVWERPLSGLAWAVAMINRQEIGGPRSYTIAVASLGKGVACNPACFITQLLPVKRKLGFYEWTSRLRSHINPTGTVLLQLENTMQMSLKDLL
Method in brief: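 Quantitative HTS: compounds tested from 0.7 nM up to 77 uM against 2 nM enzyme with 80 uM 4-MU alpha-D-galactopyranoside. The 20 min room-temperature reaction is stopped with 1M NaOH/1M glycine, pH 10.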

[18] = biological target: Alpha-galactosidase (Coffea arabica) (UniProt Q42656); assay: Counterscreen for Glucocerebrosidase Inhibitors: qHTS Assay for Coffee Bean alpha-Galactosidase at pH 5.9 (AID 998)
Sequence of Alpha-galactosidase (Coffea arabica) (Q42656 whole entry, looked up): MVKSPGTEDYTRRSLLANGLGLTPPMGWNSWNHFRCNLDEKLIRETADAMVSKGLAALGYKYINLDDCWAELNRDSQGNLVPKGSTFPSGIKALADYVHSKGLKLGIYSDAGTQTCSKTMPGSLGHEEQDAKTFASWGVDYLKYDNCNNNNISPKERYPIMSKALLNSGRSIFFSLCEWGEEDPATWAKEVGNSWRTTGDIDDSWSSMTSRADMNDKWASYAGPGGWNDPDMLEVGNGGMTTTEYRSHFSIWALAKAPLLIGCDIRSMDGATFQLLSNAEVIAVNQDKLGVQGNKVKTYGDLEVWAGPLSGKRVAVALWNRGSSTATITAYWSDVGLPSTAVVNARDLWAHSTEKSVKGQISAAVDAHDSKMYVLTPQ
Method in brief: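 Green coffee bean enzyme (2 nM) with 4-methylumbelliferyl alpha-D-galactopyranoside (80 uM) in 50 mM citric acid, 0.005% Tween-20, pH 5.9, 20 min at room temperature; compounds 0.7 nM–77 uM. Stopped at pH 10, fluorescence Ex365/Em440; Hill-fit AC50.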

Measured: Potency

CCCCOC(=O)c1ccccc1C(=O)OCc1ccccc1
inactive: [1] | [2] | [3] | [4] | [5] | [6] | [7] | [8] | [9] | [10] | [11] | [12] | [13] | [14] | [15] | [16]

CC(=O)[O][Hg][c]1ccccc1
active: [1] 1260 nM | [2] 1580 nM | [3] 1580 nM | [4] 1000 nM | [5] 1260 nM | [6] 398 nM | [7] 501 nM | [8] 1580 nM | [9] 1000 nM | [10] 631 nM | [11] 794 nM | [12] 501 nM | [13] 501 nM | [14] 1260 nM | [15] 3980 nM | [16] 3980 nM

COC(C)(C)CCCC(C)C/C=C/C(C)=C/C(=O)OC(C)C (centres undefined)
inactive: [1] | [2] | [3] | [4] | [5] | [6] | [7] | [8] | [9] | [10] | [11] | [12] | [13] | [14] | [15] | [16]

CN[C@@H]1C[C@@H](c2ccc(Cl)c(Cl)c2)c2ccccc21
inactive: [17] | [18]

c1cc2ccc3cccc4ccc(c1)c2c34
inactive: [1] | [2] | [3] | [4] | [5] | [6] | [7] | [8] | [9] | [10] | [11] | [12] | [13] | [14] | [15] | [16]

O=[N+]([O-])c1c2ccccc2cc2ccccc12
inactive: [1] | [2] | [3] | [4] | [5] | [6] | [7] | [8] | [9] | [10] | [11] | [12] | [13] | [14] | [15] | [16]

Nc1ccc(Cl)cc1
inactive: [1] | [2] | [3] | [4] | [5] | [6] | [7] | [8] | [9] | [10] | [11] | [12] | [13] | [14] | [15] | [16]

CCCCC(CC)COC(=O)c1ccccc1C(=O)OCC(CC)CCCC (centres undefined)
inactive: [1] | [2] | [3] | [4] | [5] | [6] | [7] | [8] | [9] | [10] | [11] | [12] | [13] | [14] | [15] | [16]

Cc1c(C(=O)c2cccc3ccccc23)c2cccc3c2n1[C@H](CN1CCOCC1)CO3
inactive: [17] | [18]

CC(C)c1ccc2c(c1)c(SC(C)(C)C)c(CC(C)(C)C(=O)O)n2Cc1ccc(Cl)cc1
inactive: [18]

CCOCCOC(C)=O
inactive: [1] | [2] | [3] | [4] | [5] | [6] | [7] | [8] | [9] | [10] | [11] | [12] | [13] | [14] | [15] | [16]

Nc1ccc(Sc2ccc(N)cc2)cc1
inactive: [1] | [2] | [3] | [4] | [5] | [6] | [7] | [8] | [9] | [10] | [11] | [12] | [13] | [14] | [15] | [16]

Nc1ccc([N+](=O)[O-])cc1
inactive: [1] | [2] | [3] | [4] | [5] | [6] | [7] | [8] | [9] | [10] | [11] | [12] | [13] | [14] | [15] | [16]

Cc1nc(-c2ccc(-c3ccc(C(=O)N4CCc5cc6c(cc54)C4(CCN(C)CC4)CO6)cc3)c(C)c2)no1
inactive: [17]

O=[N+]([O-])c1cc([N+](=O)[O-])c2ccccc2c1
inactive: [1] | [2] | [3] | [4] | [5] | [6] | [7] | [8] | [9] | [10] | [11] | [12] | [13] | [14] | [15] | [16]

O=S(=O)(c1ccc(Cl)cc1)c1ccc(Cl)cc1
inactive: [1] | [2] | [3] | [4] | [5] | [6] | [7] | [8] | [9] | [10] | [11] | [12] | [13] | [14] | [15] | [16]

CN(C)NC(=O)CCC(=O)O
inactive: [1] | [2] | [3] | [4] | [5] | [6] | [7] | [8] | [9] | [10] | [11] | [12] | [13] | [14] | [15] | [16]

COc1ccc2c(c[n+](C)c3c4cc5c(cc4ccc23)OCO5)c1OC
inactive: [17]

O=C(O)C(Cl)Cl
inactive: [1] | [2] | [3] | [4] | [5] | [6] | [7] | [8] | [9] | [10] | [11] | [12] | [13] | [14] | [15] | [16]

C=CC(=O)NCNC(=O)C=C
inactive: [1] | [2] | [3] | [4] | [5] | [6] | [7] | [8] | [9] | [10] | [11] | [12] | [13] | [14] | [15] | [16]

Nc1ccc(Cl)cc1N
inactive: [1] | [2] | [3] | [4] | [5] | [6] | [7] | [8] | [9] | [10] | [11] | [13] | [14] | [15] | [16]

CC(C)(O)C(=O)Nc1ccc([N+](=O)[O-])c(C(F)(F)F)c1
inactive: [1] | [2] | [3] | [4] | [5] | [6] | [7] | [8] | [9] | [10] | [11] | [13] | [14] | [15] | [16]

O=[N+]([O-])c1c(Cl)c(Cl)cc(Cl)c1Cl
inactive: [1] | [2] | [3] | [4] | [5] | [6] | [7] | [8] | [9] | [10] | [11] | [12] | [13] | [14] | [15] | [16]

OCCCBr
inactive: [1] | [2] | [3] | [4] | [5] | [6] | [7] | [8] | [9] | [10] | [11] | [12] | [13] | [14] | [15] | [16]
